Measured values from ChEMBL document CHEMBL1961873, “Compounds: GSK PKIS; Assays: Nanosyn kinase panel” (2012).

Experiments:
[1] = target: Sphingosine kinase 1 (Homo sapiens) (UniProt Q9NYA1); conditions: at 1 µM;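 further: mean SPHK1 inhibition value reported from the GSK PKIS kinase panel screen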
[2] = target: T1, Sphingosine kinase 2 (Homo sapiens) (UniProt Q9NRA0); conditions: at 0.1 µM
T1 sequence (whole entry): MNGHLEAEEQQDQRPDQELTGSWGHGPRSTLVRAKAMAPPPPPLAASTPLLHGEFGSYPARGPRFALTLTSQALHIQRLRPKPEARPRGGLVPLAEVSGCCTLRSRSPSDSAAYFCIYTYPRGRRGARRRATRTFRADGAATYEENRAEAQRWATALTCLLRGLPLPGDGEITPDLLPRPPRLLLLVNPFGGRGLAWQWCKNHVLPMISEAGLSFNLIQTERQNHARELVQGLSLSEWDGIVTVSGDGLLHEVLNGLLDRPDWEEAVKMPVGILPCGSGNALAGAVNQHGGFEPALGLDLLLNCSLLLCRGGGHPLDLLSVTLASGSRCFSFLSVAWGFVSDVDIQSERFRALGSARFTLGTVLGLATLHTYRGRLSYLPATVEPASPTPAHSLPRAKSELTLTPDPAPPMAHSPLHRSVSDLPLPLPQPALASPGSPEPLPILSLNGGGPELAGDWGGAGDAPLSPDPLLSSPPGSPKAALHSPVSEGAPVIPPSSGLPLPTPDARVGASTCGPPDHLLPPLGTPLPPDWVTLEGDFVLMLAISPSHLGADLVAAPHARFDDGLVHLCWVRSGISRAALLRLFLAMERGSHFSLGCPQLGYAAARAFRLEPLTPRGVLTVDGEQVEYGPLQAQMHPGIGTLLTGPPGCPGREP

[3] = target: T1, Sphingosine kinase 2 (Homo sapiens); conditions: at 1 µM
[4] = target: Casein kinase II subunit alpha (Homo sapiens) (UniProt P68400); conditions: at 0.1 µM
[5] = target: Casein kinase II subunit alpha (Homo sapiens) (UniProt P68400); conditions: at 1 µM
[6] = target: T2, Inhibitor of nuclear factor kappa-B kinase subunit alpha (Homo sapiens) (UniProt O15111); conditions: at 0.1 µM
T2 sequence (whole entry): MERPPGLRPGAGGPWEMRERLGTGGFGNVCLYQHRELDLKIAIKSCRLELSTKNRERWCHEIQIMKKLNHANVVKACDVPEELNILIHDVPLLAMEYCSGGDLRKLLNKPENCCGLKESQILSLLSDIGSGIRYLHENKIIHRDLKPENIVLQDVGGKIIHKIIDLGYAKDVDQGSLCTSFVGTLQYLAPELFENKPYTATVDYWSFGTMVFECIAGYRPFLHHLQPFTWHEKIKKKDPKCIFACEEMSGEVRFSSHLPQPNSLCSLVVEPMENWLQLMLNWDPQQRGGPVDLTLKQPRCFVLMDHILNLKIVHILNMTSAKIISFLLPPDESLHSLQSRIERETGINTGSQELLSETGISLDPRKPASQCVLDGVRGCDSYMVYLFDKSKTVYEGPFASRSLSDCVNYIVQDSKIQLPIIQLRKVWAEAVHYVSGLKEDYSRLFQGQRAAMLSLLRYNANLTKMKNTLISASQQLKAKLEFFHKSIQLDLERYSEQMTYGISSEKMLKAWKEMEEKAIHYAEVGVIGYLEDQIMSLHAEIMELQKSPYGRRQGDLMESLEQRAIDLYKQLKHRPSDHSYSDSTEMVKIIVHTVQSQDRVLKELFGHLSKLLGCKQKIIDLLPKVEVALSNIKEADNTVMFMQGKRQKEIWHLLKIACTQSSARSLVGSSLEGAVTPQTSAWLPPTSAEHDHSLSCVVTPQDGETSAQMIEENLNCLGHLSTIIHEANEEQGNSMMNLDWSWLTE

[7] = target: T2, Inhibitor of nuclear factor kappa-B kinase subunit alpha (Homo sapiens); conditions: at 1 µM
[8] = target: T3, Inhibitor of nuclear factor kappa-B kinase subunit beta (Homo sapiens) (UniProt O14920); conditions: at 0.1 µM
T3 sequence (whole entry): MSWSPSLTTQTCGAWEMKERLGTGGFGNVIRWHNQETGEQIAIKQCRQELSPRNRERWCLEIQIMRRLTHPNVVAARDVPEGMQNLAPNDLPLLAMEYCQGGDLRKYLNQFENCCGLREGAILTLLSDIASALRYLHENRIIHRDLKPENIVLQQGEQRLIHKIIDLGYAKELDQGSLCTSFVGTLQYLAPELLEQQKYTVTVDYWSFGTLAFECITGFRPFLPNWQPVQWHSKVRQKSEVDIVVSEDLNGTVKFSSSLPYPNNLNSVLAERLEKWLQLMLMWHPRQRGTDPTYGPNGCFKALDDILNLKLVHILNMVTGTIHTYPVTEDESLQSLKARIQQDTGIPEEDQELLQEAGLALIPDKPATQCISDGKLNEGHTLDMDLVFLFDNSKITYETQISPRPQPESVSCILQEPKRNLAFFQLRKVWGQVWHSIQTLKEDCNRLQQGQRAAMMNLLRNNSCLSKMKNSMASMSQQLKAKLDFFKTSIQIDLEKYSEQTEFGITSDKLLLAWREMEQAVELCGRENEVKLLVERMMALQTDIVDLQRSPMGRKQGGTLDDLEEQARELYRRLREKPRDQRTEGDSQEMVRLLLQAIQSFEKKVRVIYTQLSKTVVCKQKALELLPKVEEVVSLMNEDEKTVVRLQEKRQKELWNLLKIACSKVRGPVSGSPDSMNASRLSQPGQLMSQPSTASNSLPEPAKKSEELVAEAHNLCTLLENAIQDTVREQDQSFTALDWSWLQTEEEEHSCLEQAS

[9] = target: T3, Inhibitor of nuclear factor kappa-B kinase subunit beta (Homo sapiens); conditions: at 1 µM
[10] = target: T4, Inhibitor of nuclear factor kappa-B kinase subunit epsilon (Homo sapiens) (UniProt Q14164); conditions: at 0.1 µM
T4 sequence (whole entry): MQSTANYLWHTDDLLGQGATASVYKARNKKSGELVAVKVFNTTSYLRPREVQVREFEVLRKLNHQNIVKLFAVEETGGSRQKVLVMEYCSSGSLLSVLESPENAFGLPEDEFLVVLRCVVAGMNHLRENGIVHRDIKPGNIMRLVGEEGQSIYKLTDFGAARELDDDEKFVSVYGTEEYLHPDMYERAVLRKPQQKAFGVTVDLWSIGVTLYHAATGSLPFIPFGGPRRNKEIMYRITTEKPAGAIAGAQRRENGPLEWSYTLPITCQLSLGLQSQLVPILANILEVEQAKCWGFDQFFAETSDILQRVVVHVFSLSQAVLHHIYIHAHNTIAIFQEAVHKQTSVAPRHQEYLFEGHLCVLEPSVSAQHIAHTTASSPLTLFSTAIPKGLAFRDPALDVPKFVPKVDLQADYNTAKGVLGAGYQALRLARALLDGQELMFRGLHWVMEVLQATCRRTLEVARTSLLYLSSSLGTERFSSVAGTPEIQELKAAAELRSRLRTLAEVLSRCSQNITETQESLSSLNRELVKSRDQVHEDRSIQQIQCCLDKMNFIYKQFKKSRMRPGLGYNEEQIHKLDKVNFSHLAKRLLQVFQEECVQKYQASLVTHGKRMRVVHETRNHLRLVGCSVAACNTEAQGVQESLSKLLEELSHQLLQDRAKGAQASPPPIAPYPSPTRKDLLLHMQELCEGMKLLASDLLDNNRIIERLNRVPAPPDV

[11] = target: T4, Inhibitor of nuclear factor kappa-B kinase subunit epsilon (Homo sapiens); conditions: at 1 µM
[12] = target: T5, Serine/threonine-protein kinase Nek1 (Homo sapiens) (UniProt Q96PY6); conditions: at 0.1 µM
T5 sequence (whole entry): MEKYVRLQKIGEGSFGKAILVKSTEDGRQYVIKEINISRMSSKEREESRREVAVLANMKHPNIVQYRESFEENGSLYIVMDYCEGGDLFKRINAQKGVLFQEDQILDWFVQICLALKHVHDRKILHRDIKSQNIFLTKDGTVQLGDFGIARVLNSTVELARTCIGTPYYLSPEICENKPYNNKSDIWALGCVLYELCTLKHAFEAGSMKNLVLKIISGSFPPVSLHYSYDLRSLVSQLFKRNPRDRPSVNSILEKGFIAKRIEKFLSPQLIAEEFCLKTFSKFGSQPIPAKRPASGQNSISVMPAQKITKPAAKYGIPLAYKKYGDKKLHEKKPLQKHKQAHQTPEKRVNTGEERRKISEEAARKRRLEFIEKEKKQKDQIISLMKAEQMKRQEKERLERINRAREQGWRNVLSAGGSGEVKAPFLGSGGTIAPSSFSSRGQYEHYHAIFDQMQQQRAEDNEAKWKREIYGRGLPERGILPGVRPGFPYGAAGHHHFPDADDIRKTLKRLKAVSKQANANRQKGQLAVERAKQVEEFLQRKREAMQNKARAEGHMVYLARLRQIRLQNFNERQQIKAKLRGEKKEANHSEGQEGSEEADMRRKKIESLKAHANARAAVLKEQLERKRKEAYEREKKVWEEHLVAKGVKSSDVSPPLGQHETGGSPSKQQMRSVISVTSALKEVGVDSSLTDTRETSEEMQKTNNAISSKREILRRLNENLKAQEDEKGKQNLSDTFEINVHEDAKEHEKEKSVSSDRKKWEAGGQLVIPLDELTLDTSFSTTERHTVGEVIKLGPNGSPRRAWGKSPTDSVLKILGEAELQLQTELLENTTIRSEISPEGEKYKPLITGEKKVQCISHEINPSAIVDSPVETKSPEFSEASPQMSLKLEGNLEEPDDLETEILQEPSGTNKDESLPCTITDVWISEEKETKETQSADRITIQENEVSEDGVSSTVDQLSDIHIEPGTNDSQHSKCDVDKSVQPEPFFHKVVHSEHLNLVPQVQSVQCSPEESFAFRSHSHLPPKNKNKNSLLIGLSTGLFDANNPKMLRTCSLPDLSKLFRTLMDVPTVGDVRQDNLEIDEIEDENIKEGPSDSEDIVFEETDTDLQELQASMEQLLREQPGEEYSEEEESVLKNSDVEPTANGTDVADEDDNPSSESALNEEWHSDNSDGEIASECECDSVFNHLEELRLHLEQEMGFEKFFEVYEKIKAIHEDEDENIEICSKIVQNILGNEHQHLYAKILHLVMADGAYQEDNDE

[13] = target: T5, Serine/threonine-protein kinase Nek1 (Homo sapiens); conditions: at 1 µM
[14] = target: T6, Serine/threonine-protein kinase Nek2 (Homo sapiens) (UniProt P51955); conditions: at 0.1 µM
T6 sequence (whole entry): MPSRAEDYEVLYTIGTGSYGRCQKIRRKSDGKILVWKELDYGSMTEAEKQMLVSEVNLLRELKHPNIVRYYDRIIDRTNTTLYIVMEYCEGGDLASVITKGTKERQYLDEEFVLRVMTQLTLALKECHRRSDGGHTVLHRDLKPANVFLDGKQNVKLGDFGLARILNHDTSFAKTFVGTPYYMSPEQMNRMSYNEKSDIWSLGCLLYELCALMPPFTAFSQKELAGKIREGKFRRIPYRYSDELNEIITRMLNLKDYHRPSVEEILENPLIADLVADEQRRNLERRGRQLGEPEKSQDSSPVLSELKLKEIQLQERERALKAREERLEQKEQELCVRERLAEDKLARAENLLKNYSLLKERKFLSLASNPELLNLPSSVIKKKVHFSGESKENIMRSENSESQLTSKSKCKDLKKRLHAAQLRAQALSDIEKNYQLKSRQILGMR

[15] = target: T6, Serine/threonine-protein kinase Nek2 (Homo sapiens); conditions: at 1 µM
[16] = target: Serine/threonine-protein kinase Nek6 (Homo sapiens) (UniProt Q9HC98); conditions: at 0.1 µM
[17] = target: Serine/threonine-protein kinase Nek6 (Homo sapiens) (UniProt Q9HC98); conditions: at 1 µM
[18] = target: Serine/threonine-protein kinase Nek7 (Homo sapiens) (UniProt Q8TDX7); conditions: at 0.1 µM
[19] = target: Serine/threonine-protein kinase Nek7 (Homo sapiens) (UniProt Q8TDX7); conditions: at 1 µM
[20] = target: T7, Serine/threonine-protein kinase Nek9 (Homo sapiens) (UniProt Q8TD19); conditions: at 0.1 µM;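 further: reported value is the mean percent inhibition of NEK9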
T7 sequence (whole entry): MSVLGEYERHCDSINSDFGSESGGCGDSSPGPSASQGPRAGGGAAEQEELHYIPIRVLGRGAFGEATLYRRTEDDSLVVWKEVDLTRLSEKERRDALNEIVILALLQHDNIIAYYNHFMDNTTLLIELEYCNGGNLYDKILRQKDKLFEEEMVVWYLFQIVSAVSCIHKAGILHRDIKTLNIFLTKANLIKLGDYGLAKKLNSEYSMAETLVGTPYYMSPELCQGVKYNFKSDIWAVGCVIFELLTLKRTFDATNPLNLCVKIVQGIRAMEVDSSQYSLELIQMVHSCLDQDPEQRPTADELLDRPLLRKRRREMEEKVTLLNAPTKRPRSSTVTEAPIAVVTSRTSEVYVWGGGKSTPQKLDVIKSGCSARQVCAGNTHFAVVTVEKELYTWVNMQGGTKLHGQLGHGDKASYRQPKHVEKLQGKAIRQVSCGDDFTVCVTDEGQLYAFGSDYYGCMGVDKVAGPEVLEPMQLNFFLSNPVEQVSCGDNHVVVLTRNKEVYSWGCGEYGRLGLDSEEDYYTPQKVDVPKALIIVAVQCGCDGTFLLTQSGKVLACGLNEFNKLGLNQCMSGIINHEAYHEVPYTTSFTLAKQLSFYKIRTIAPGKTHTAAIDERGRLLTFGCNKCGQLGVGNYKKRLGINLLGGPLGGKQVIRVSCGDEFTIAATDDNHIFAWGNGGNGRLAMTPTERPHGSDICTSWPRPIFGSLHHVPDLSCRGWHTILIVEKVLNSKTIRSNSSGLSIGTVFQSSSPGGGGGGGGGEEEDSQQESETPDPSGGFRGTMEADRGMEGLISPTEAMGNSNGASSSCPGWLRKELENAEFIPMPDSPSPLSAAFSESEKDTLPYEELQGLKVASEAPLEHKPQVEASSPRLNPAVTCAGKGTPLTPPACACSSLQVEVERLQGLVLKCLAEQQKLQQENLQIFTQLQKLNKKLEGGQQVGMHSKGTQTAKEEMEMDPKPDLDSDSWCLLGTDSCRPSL

Sequence of Serine/threonine-protein kinase Nek6 (Homo sapiens) (Q9HC98 whole entry): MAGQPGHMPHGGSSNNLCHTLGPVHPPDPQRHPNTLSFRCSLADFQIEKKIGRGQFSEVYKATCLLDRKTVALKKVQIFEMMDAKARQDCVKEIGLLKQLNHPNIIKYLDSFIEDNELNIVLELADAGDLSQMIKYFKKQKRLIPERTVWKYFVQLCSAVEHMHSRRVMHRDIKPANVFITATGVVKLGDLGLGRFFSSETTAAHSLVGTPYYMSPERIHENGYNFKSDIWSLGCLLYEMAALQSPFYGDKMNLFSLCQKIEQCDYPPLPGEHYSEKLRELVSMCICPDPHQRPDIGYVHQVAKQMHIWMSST
Sequence of Serine/threonine-protein kinase Nek7 (Homo sapiens) (Q8TDX7 whole entry, looked up): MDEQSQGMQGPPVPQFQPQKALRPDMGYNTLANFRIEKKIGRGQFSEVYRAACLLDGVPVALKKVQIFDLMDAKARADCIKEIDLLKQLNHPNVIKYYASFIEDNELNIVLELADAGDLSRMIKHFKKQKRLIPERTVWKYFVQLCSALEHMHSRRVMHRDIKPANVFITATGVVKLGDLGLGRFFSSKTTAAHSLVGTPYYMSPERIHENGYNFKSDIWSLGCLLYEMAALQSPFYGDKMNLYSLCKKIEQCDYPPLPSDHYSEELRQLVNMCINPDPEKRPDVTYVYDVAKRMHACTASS
Sequence of Casein kinase II subunit alpha (Homo sapiens) (P68400 whole entry, looked up): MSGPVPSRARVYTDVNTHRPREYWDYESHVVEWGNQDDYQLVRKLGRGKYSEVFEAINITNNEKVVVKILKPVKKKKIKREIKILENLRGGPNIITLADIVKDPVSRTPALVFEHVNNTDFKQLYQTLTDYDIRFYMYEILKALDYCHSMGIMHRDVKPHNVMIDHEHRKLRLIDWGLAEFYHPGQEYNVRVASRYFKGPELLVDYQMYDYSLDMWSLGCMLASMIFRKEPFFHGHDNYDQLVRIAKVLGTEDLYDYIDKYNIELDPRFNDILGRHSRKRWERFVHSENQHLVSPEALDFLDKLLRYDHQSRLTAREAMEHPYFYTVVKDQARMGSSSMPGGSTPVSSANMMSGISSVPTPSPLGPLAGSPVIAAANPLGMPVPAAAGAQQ
Sequence of Sphingosine kinase 1 (Homo sapiens) (Q9NYA1 whole entry): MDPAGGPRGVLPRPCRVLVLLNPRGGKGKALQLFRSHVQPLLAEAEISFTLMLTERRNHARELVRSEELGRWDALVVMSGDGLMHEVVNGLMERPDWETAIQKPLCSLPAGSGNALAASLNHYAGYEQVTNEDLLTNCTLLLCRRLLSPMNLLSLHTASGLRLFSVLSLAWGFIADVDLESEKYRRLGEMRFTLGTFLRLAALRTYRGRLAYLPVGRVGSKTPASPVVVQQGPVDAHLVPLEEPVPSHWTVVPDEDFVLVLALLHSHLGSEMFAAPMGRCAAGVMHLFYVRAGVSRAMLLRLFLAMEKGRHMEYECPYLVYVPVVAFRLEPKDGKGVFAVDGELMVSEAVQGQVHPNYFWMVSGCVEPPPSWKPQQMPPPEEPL

SMILES | inhibition [1] [%] | inhibition [2] [%] | inhibition [3] [%] | inhibition [4] [%] | inhibition [5] [%] | inhibition [6] [%] | inhibition [7] [%] | inhibition [8] [%] | inhibition [9] [%] | inhibition [10] [%] | inhibition [11] [%] | inhibition [12] [%] | inhibition [13] [%] | inhibition [14] [%] | inhibition [15] [%] | inhibition [16] [%] | inhibition [17] [%] | inhibition [18] [%] | inhibition [19] [%] | inhibition [20] [%]
Fc1cccc(COc2ccc(Nc3ncnc4cc(-c5ccc[nH]5)sc34)cc2Cl)c1 | 4.94 | 0.87 | -0.25 | 1.61 | 2.66 | 2.16 | 1.99 | 2.5 | 1.35 | 2.66 | 3.19 | 1.42 | 4.17 | 3.51 | 5.24 | 1.65 | 3.84 | 5.51 | 2.22 | 1.71
CS(=O)(=O)CCNCc1nc(-c2ccc3ncnc(Nc4ccc(F)c(Cl)c4)c3c2)cs1 | 0.42 | 0.49 | -0.93 | 1.14 | 5.94 | -4.65 | -4.39 | -0.32 | 1.99 | 1.53 | 2.88 | -0.13 | 1.85 | 2.32 | 2.06 | 3.94 | 4.01 | -1.48 | 1.7 | 0.58
